Measured values: the supplement of paper PMC3334620
Whole data set: some 33,000 sequences, median “E-score (-0.5 to 0.5)” near -0.035, cut for the highest 2% near 0.34. What follows is part of a selection rich in the highest values, with near analogues and random picks from the rest.

Each sequence was assayed against T1, Mot3 (UniProt P54785) (assay: PBM E-score (8-mer binding enrichment) (E-score (-0.5 to 0.5)); higher = stronger / more preferred TF binding). Settings: protein concentration: 200 nM; construct: GST-full length.
T1 sequence: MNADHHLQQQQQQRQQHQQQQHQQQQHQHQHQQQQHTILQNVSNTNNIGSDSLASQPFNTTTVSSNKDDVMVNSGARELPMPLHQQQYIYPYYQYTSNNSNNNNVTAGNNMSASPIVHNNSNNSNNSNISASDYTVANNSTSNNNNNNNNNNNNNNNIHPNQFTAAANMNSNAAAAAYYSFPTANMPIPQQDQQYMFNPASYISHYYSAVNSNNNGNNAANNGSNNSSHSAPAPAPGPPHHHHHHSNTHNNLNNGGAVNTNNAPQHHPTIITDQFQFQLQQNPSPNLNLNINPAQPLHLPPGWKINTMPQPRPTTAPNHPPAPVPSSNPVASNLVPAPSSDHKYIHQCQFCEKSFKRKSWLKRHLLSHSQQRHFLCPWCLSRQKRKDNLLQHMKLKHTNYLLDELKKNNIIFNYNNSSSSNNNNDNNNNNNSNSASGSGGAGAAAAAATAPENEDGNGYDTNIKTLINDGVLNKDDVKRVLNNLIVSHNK
Procedure, shortened: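 Detection of bound protein used fluorescent anti-GST, with scans normalised by masliner. The proteins were GST-tagged yeast transcription factors applied at about 100-200 nM to universal all-10-mer Agilent arrays made double-stranded by primer extension. Each ungapped eight-base word, pooled with its reverse complement, was scored with an E-score from the Universal PBM Analysis Suite.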

Sequence	PBM E-score
CGAAACTA	-0.136
CGTGTACC	0.277
CAGGAAAG	0.432
AAACGTGA	0.178
ACGTAAAT	0.272
ACAGGAAT	0.107
CTTGATAC	0.00505
GATTTACA	0.332
TTAGGCAA	0.481
GGCACGGA	0.397
ACATGTTC	0.295
CCAGGCGA	-0.155
AGCACCTA	0.199
CAACAACA	0.315
TGAGGCCA	0.0399
ATTTCCTG	0.41
GATGTCAA	0.144
AAAGGGCC	-0.132
AGGGCATC	-0.163
AAGCACTG	-0.0039
TAGGCTCA	0.109
ACGGTGCG	0.0148
ATGCCTAG	0.199
AGCTGGAA	-0.29
CGCAGGAC	-0.0456

Sequence	PBM E-score
CGTTTACC	0.0878
GACTGGTA	-0.00685
AGAAGAGA	-0.102
GGGCACAC	0.178
TTACACAA	0.42
ATAAGGAA	0.299
CCTTCAGA	-0.0591
AGCGTGCG	-0.185
GGAGGTAC	0.0528
ACATGTCT	0.235
AAGTTCCT	0.341
AAAGGAGA	-0.0548
CGGGGAAC	-0.0973
AACGTGCG	0.0588
GCTACTCA	-0.175
ACTAGGCC	-0.141
CGTGTCAA	0.342
CACAGGCG	0.277
ATAGCGCA	-0.0413
GTATGCTA	-0.0526
ACATCGGG	-0.13
AGCACGGA	0.102
GGCAGGAA	0.419
GGGCATAC	-0.186
CCGTATAG	-0.208

Sequence	PBM E-score
CACATGTG	0.194
ATCTCCGA	-0.0589
AACACATA	0.312
AGTTTACC	0.0908
TGATTACA	0.311
ATGTAGGA	0.158
AGGCAAAA	0.467
ACACAGGG	0.213
CAGGTACG	0.409
ACACTGGC	0.00843
CATAGCGC	0.0893
AAAGGCAG	0.282
CTGTTTTA	0.0859
AAAGTAGC	-0.0505
CTAGGCTC	0.043
ATTACACA	0.438
CTATGTTA	0.329
TAGAGAAA	-0.0644
AGAGGCCA	-0.274
GAAATTTA	0.165
GGCGTAAA	0.146
CGCTAAAG	-0.0919
ATTTCCCA	-0.0389
CAACTGAG	0.00667
CGCGTGGC	-0.155

Sequence	PBM E-score
CAAATGTA	0.272
ACTATCCA	-0.204
AGGAACGC	0.451
ACGTTAAC	0.25
ACATTACA	0.357
AACCTGAC	-0.0317
ATATGTTA	0.284
CAGAAACA	0.0657
CAGGCAAA	0.481
GCATGTAC	0.321
GCCTTTAC	0.357
AGGTACTG	0.258
GTGTATAA	0.343
CCAGGTAC	0.238
CCTAGGCA	0.459
CCAAATAG	0.00768
AGAGAAAA	-0.0157
CGGACAAC	-0.0115
TATAGGCA	0.482
TCGATAGA	-0.0212
TGTAAAAA	0.379
CGTCGCAA	-0.149
AACATGTT	0.387
ATGTGTTA	0.316
AGGCACAG	0.491

Sequence	PBM E-score
CAGGTTCG	-0.00261
ACCCCCTA	-0.298
CCGTGTCC	0.0332
AACTGGTG	-0.193
CAACATGG	0.337
CTCGGATC	-0.235
ACCCATAA	-0.196
CGCAGGAG	-0.0652
ATTTTACA	0.336
AGGCAAGC	0.489
CCGGCGAG	-0.369
ATTCCTTG	0.0459
TAAAGTCA	0.0168
GCTTCCTA	0.106
GATTGTCC	-0.0522
AGGAAACC	0.42
AAGTAACC	0.00035
AATTTTAC	0.222
ATTACGTA	0.354
CAGGCTCC	0.28
GAGAAATC	-0.077
CACAGGTG	0.0773
ATGGCAAC	-0.0341
ACGGTTGG	-0.106
AAGCCTCC	-0.243

Sequence	PBM E-score
TATGTAGA	0.333
CGAGAACG	-0.206
AGGAAAGC	0.405
TATTTCAA	0.159
CATGTCGA	0.351
CTAGTTTC	-0.178
ACACCCCG	-0.336
CTACACGA	0.377
CACAGGGG	0.118
CTCAGCAG	-0.113
ATCAGATC	-0.196
TGACTAAA	0.0227
CCCTGAAA	-0.0551
AAACTTCG	0.0118
ACGTGTGA	0.184
AAAGGCCT	-0.0542
ACGGAACC	0.0959
AAGCCACT	-0.172
ACGTACAT	0.286
CTGCAGGA	0.291
GGGAAACC	-0.00353
AGCTACAT	0.145
ACAGTGGG	-0.0834
ATTACAAC	0.286
CAACATGC	0.345

Sequence	PBM E-score
ACGCTTCC	-0.0948
TCATTAGA	0.0474
GAGGTACC	-0.0594
CAAAGGCC	-0.151
CGGAAAAA	0.0869
AAGCAAGA	0.0175
GACAGGCA	0.483
TAAAGGTA	0.382
AAAGCGTG	0.0569
ACAACTGG	-0.229
ATCGCCAG	-0.289
AGGGCACT	0.0516
AGGTACCT	0.434
CCGGCGAC	-0.266
CAAGGCTC	0.0281
AAACATGT	0.374
CCAGGCAA	0.477
CATAGGAA	0.231
CCCGCTTC	-0.191
AAGGCGCT	0.353
TACAAGCA	0.284
AATCCATC	-0.21
CGTTACAC	0.274
AAACAGCT	-0.268
CACGTGTC	0.183

Sequence	PBM E-score
TTCAGGAA	0.337
ACGTTCCT	0.447
GTTCACGA	-0.101
TACATGTA	0.408
CAAGCGTC	-0.0912
AACAGGAT	0.0971
CATTACAA	0.301
CCTATTAC	0.344
CCGGTGCG	-0.0852
ATGTATTG	0.303
GAAAGGTA	0.228
ACGGCAAT	0.0994
GGTAATAA	0.163
ACAGCCGT	-0.24
ACGTGTCG	0.24
ATTGGCAC	-0.068
CCTTTACG	0.172
GCTACAGC	-0.167
GTGAGCCA	-0.12
GGACCGCC	-0.212
CAGACAAC	0.00587
TAGGGTCA	-0.0851
CAAGGGGC	-0.148
TGCAGACA	0.0246
ATAGACCC	0.178

Sequence	PBM E-score
GCTTGGCA	-0.105
ACGTGTCT	0.14
ACATTACT	0.218
CGACATGC	0.279
CTACCTTA	0.0561
GTCTTAAA	-0.131
TGTCGACA	0.111
ATTCAATA	0.0942
CCGTGTAC	0.34
AAGTGTAT	0.117
CCTACTCA	-0.046
ACGGTGCC	0.343
CAGGAACG	0.466
GAAGGTGC	0.136
CCTCTTAC	-0.0603
ACGCTTCT	-0.0128
CAACTACC	-0.02
AACGACCG	-0.163
GGGCACTA	0.0732
ATGCCCCC	-0.266
TGGTGTAA	0.186
CCAGGAAA	0.324
GTACAGGA	0.343
CGTATGTA	0.309
ACCGGTGA	-0.16

Sequence	PBM E-score
GCGCGTAC	0.117
GGAGATAC	-0.137
CAATGTAC	0.184
CCGCGTAA	0.336
TGCCTCAA	0.365
CAGAACCC	-0.0803
CTTGCCCC	-0.209
CAGAGCCG	-0.157
AAGGCACA	0.492
GACTCCAC	-0.34
GTGTAAAA	0.377
AGGCACAA	0.489
GTGTGTTA	0.348
CGGCAACG	-0.0123
CTCAGGAA	0.335
GCTGGACC	-0.332
GCGCGTAA	0.34
CTACATCA	0.112
GAAAGGCA	0.469
GAGGCCCC	-0.242
CGGCCGGA	-0.264
ACGTAATG	0.348
GACACTAA	-0.106
CTGCGTAA	0.302
ATCGTGTG	0.204

Sequence	PBM E-score
CACACACA	0.249
GCAAGGGA	-0.155
CGTTTAGA	0.0393
CACACGGA	0.0661
AATAGGCC	-0.0184
CTTAAGAC	-0.0312
ATACAGAT	0.0248
CGGGCACA	0.0796
CACTCTAG	-0.145
CAAGGATG	0.121
TGCAGGAA	0.443
GGGAACGA	-0.122
GAGGAGGC	-0.0566
TACCTAGA	0.252
AGAAGGCA	0.475
ACTTGTAT	0.173
CCAATCCC	-0.127
AGAGGCAT	-0.0714
GCGGCACC	-0.159
AACAGAAT	0.0192
AAGTACAT	0.265
ATGGATTG	0.0625
AAGCGACG	-0.15
AGGACACG	0.071
TACACGAA	0.359

Sequence	PBM E-score
AGCAGGTC	-0.0131
TTAGGAAA	0.351
CAGCGAGG	-0.276
CGTCGTAA	0.0759
CTCATGGA	0.261
CGCGCGTC	0.0273
ACCAGGCA	0.446
ATGAGGCA	0.364
ATTACAAA	0.347
ATAGCGAT	-0.11
AAGGCACT	0.486
ACACTGAC	0.196
GGCCTACA	0.00717
GGCACCGA	0.356
TCTTTACA	0.389
CGCTAACG	-0.0607
AGAGTTCC	-0.135
GCGGTAAC	0.063
CAAGGACC	0.0666
CTCAAGCA	-0.101
AAGGAAAA	0.417
AGCCTGAA	0.223
CCAACTCC	-0.135
ACCAGTAA	0.016
ACCGTGTA	0.397

Sequence	PBM E-score
CTTAAAGC	0.00562
CTTAGCCC	-0.079
AGAGCACT	-0.0229
CGGAACGA	0.0162
GTCGAGCA	-0.114
ACTCAAAA	-0.0489
AACACGTT	0.365
CCTGCAGA	0.303
TGTAAACA	0.387
CCTGCAGG	0.413
AACACGCA	0.326
TACACAAA	0.369
GTGGTCTA	-0.279
ATTGCCAC	-0.0828
CTCATGTC	0.191
ATGAAGTA	-0.0752
AACATTTA	0.244
AGGCACTC	0.481
AAGCAATG	-0.0928
CGCAGGCC	0.123
GCGTGTGA	0.177
GTGTTTTA	0.219
GCTGTGTA	0.354
AATTACAA	0.362
AGGAACTA	0.38

Sequence	PBM E-score
GACCAATC	-0.039
GCAGGCGC	0.361
CATCTTAA	0.0785
CAACTGAA	0.0709
TACAGTCA	0.191
GCCATGCA	-0.135
CACGTGGC	-0.0488
GTAGGCCA	0.00764
ATTAGGCG	-0.0797
AAACCGAA	-0.0393
ACCGAATC	-0.00094
CATTTACG	0.201
ATGAGGCC	-0.174
AGAGGTTA	0.0342
AAGAGGCT	-0.222
CGAATGAC	0.186
GCACACCA	0.143
CGTGTCAG	0.223
ATGTAAGG	0.298
